Assay results as given in PubChem BioAssay (NCATS).
“And” between values parts separate entries of the source, which are not always exact repeats. Equal values may be shown once. Inconclusive results are not listed. Entries that show only a call come without a potency. Values without a mark were called inactive. The source made the active and inactive calls. The call rests on the fitted dose curve; in most records, active means well fitted curve in the direction sought with a large enough effect; inconclusive means small, poorly fitted or top-dose-only effect, or another doubt; inactive means no such curve, though single readings can be large; an effect the other way counts as inactive or inconclusive. Square brackets hold non-standard residues; d marks the D form. Peptide text beside a SMILES is read from it. PhLac = O=C(O)[CH](O)Cc1ccccc1; NMeV = CN[CH](C(=O)O)C(C)C

Legend:
[1] = target: Cellular tumor antigen p53 (Homo sapiens) (UniProt P04637); test: Primary qHTS for small molecule compounds that upregulate eGFP-tagged delta133p53alpha (in N-terminal) cells. (AID 2060322); settings: NCI-H358 eGFP-delta133p53alpha fluorescence, 24 h; activation: stronger effect = higher value; further: nearly all actives have a fitted effect of over 75% in size; further: potency means the concentration at half of the fitted maximal effect; on activation: series mostly up to about 56 µM
Cellular tumor antigen p53 (Homo sapiens), sequence (P04637 whole entry, looked up): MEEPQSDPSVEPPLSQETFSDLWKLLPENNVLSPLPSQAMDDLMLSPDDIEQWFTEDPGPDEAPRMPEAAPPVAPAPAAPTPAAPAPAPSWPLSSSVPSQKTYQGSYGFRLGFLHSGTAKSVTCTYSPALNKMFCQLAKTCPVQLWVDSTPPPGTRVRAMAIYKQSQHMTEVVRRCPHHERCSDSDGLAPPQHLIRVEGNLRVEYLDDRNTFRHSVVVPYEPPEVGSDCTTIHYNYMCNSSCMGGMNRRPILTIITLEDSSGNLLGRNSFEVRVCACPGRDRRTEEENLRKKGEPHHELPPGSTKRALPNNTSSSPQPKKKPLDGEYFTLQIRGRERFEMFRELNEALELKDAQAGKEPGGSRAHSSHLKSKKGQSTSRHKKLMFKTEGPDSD
Method in brief: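 NCI-H358 cells pre-induced 24 h with 10 ng/ml doxycycline to express N-terminal eGFP-delta133p53alpha, then dosed 24 h at 37C without doxycycline; fixed, Hoechst-stained, GFP intensity by laser scanning cytometry, normalized to DMSO (0%) and 57.5 uM 5-azacytidine (100%).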

[2] = target: Aldehyde dehydrogenase, mitochondrial (Homo sapiens) (UniProt P05091); test: qHTS for Inhibitors of the Aldehyde Dehydrogenase Family (ALDH2) Primary screen (AID 2061308); further: nearly all actives have a fitted effect of over 55% in size
[3] = target: Retinaldehyde dehydrogenase 3 (Homo sapiens) (UniProt P47895); test: qHTS for Inhibitors of the Aldehyde Dehydrogenase Family (ALDH1A3) Primary screen (AID 2061315)

## C=C(CO)C(=O)O[C@H]1C[C@@]23O[C@@H]2CC/C(=C/[C@H]2OC(=O)C(=C)[C@H]12)CO[C@H]3O
[1]
  activation: 26.8%
[2]
  Potency: inactive
[3]
  Potency: inactive

## Cc1cnc(CNC(=O)c2c(=O)c3ccc(N4CCCN(C)CC4)nc3n3c2sc2ccccc23)cn1
[1]
  activation: 18.9% and -1.79%
[2]
  activity change, negative = inhibition: 8.69% [at 11.2 µM]
[3]
  activity change, negative = inhibition: 2.3% [at 11.2 µM]

## O=C(NCCN1CCCC1)c1cc(-c2ccc(CN3CCOCC3)cc2)nc2ccc(F)cc12
[1]
  activation: 3.67%
[2]
  Potency: inactive
[3]
  Potency: inactive

## COc1cc(-c2ccc(O)cc2)c(OC)c(O)c1C1=CC(=O)OC1CC(=O)O (centres undefined)
[1]
  activation: 13.7%
[2]
  Potency: inactive
[3]
  Potency: inactive

## O=C(O)CC1(O)C(=O)Nc2ccccc21 (centres undefined)
[1]
  activation: 1.79%
[2]
  Potency: inactive
[3]
  Potency: inactive

## CNC(=O)c1ccccc1Sc1ccc2c(/C=C/c3ccccn3)n[nH]c2c1
[1]
  activation: -18.6% and -9.82%
[2]
  Potency: inactive
[3]
  Potency: inactive

## C=C1CC[C@@H]2[C@](C)(CO)[C@H](O)CC[C@@]2(C)[C@@H]1C/C=C1/C(=O)OC[C@@H]1O
[1]
  Potency: 11.7 µM (active)
[2]
  Potency: inactive
[3]
  Potency: inactive

## CC(=O)OC[C@]12[C@H](OC(C)=O)C(=O)[C@@H]3[C@@H](OC(C)=O)[C@@]14O[C@@]3(C)COC(=O)c1cccnc1[C@@H](C)[C@H](C)C(=O)O[C@@H]([C@H](OC(C)=O)[C@@H]2OC(C)=O)[C@]4(C)O
[1]
  activation: -13.7%
[2]
  Potency: inactive
[3]
  Potency: inactive

## COc1ccc(NC(=O)C2C[C@H](C)CC[C@H]2C(C)C)cc1 (some centres undefined)
[1]
  activation: 5.67%
[2]
  Potency: inactive
[3]
  Potency: inactive

## c1cc(-c2cc(C3CCNCC3)[nH]n2)ccn1
[1]
  activation: 1.79%
[2]
  Potency: inactive
[3]
  Potency: inactive

## CCC(CCO[C@@H]1O[C@H](CO[C@H]2OC[C@](O)(CO)[C@H]2O)[C@@H](O)[C@H](O)[C@H]1O)C(C)(C)O (some centres undefined)
[1]
  activation: -6.87%
[2]
  Potency: inactive
[3]
  Potency: inactive

## O=C(Cc1ccccc1)OC[C@H]1O[C@H](O[C@H]2O[C@H](CO)[C@@H](O)[C@H](O)[C@H]2O)[C@H](O)[C@@H](O)[C@@H]1O
[1]
  activation: -3.05%
[2]
  Potency: inactive
[3]
  Potency: inactive

## C[C@@H]1O[C@@H](O[C@H]2[C@H](O[C@H]3[C@H](O[C@H]4CC[C@@]5(CO)C(CC[C@]6(C)C5CC=C5C7CC(C)(C)C[C@@H](O)[C@]7(C)CC[C@]56C)C4(C)C)O[C@H](C(=O)O)[C@@H](O)[C@@H]3O)OC[C@@H](O)[C@@H]2O)[C@H](O)[C@H](O)[C@H]1O (some centres undefined)
[1]
  activation: -15.3%
[2]
  Potency: inactive
[3]
  Potency: inactive

## NC[C@@H]1O[C@@H](O[C@@H]2[C@@H](O[C@@H]3O[C@H](CO)[C@@H](O)[C@H]3O)[C@H](O)[C@@H](N)C[C@H]2N)[C@@H](N)[C@H](O)[C@H]1O
[1]
  activation: -0.893%
[2]
  activity change, negative = inhibition: -0.412% [at 11.2 µM]
[3]
  activity change, negative = inhibition: -9.15% [at 11.2 µM]

## CC(C)C(C(=O)N1CCCC1C(=O)O)N(C)C(=O)C(O)Cc1ccccc1 (centres undefined) (H-[PhLac]-[NMeV]-Pro-OH; configuration not given here)
[1]
  activation: 22.3%
[2]
  Potency: inactive
[3]
  Potency: inactive

## O=C(Nc1ccc(C(O)(C(F)(F)F)C(F)(F)F)cc1)c1ccc(C(F)(F)F)cc1
[1]
  activation: 0%
[2]
  Potency: inactive
[3]
  Potency: inactive

## Fc1ccc(N2CCCCC2)c(NC(=S)c2ccncc2)c1
[1]
  activation: -8.04%
[2]
  Potency: inactive
[3]
  Potency: inactive

## COc1ccc2c(NC(=O)Nc3cccc(C(F)(F)F)n3)ccnc2c1
[1]
  activation: 16.1%
[2]
  Potency: inactive
[3]
  Potency: inactive

## CCCN(CCc1ccsc1)C1CCc2c(O)cccc2C1 (centres undefined)
[1]
  activation: 2.68%
[2]
  Potency: inactive
[3]
  Potency: inactive

## C=C(C)C1CC[C@]2(C(=O)O)CC[C@]3(C(=O)O)[C@H](CCC4[C@@]5(C)CC[C@H](O)C(C)(C)C5CC[C@]43C)C12 (some centres undefined)
[1]
  activation: -12.5%
[2]
  Potency: inactive
[3]
  Potency: inactive

## CCC/C=C1\OC(=O)C2=C1CCC(O)C2O (centres undefined)
[1]
  activation: 12.2%
[2]
  Potency: inactive
[3]
  Potency: inactive

## CC(=O)c1ccc2c(c1)C(O)C(C(C)(C)O)O2 (centres undefined)
[1]
  activation: -6.11%
[2]
  Potency: inactive
[3]
  Potency: inactive

## C/C=C(\C)C(=O)OC[C@H]1O[C@@H](O[C@H]2[C@@H](O[C@H]3O[C@H](COC(=O)/C(C)=C/C)[C@@H](O)[C@H](O)[C@H]3O[C@@H]3O[C@H](CO)[C@@H](O)[C@H](OC(=O)/C(C)=C/C)[C@H]3O)O[C@H](COC(=O)/C(C)=C/C)[C@@H](O)[C@@H]2O)[C@H](O)[C@@H](O)[C@@H]1O
[1]
  activation: -25.2%
[2]
  Potency: inactive
[3]
  Potency: inactive
